# TDP1 cell noCPT – qHTS for Inhibitors of human tyrosyl-DNA phosphodiesterase 1 (TDP1): qHTS in cells in absence of CPT; DT40 Tdp1-/- hTDP1 cells, no CPT, ATP luminescence, 48 h; Potency, µM (highest dose often 46.2 µM), without a hit: at the top dose activity change, negative = growth inhibition, most hits filed as inhibitors; actives 15% (n = 420,000); AID 686978, 2013; also: potency is read from the fitted curve at half-maximal effect; nearly all actives have a fitted effect of over 55% in size
#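 DT40 Tdp1-/-;hTDP1 cells, no CPT (DMSO vehicle only), 400 cells/well; compounds pin-transferred; ≥48 hr, 37 °C; CellTiter-Glo 30 min RT dark, luminescence read.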
# DT40 TDP1 CPT – qHTS for Inhibitors of human tyrosyl-DNA phosphodiesterase 1 (TDP1): qHTS in cells in presence of CPT | actives 12% (n = 420,000) | chicken DT40 Tdp1-/-;hTDP1 cells + 20 nM CPT, ATP luminescence, 48 h | Potency, µM (top dose mostly 46.2 µM), for inactives: at the highest dose activity change, negative = growth inhibition, hits mostly inhibitors | AID 686979, 2013; also: potency is read from the fitted curve at half-maximal effect; nearly all actives have a fitted effect of over 55% in size
#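 Chicken DT40 Tdp1-/- cells stably complemented with human TDP1 were seeded at 400 cells/well in medium containing 20 nM camptothecin, exposed to pin-transferred compounds, and grown at 37 °C for at least 48 hr. Viability was read as ATP luminescence.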
# VP16 counter – VP16 counterscreen qHTS for inhibitors of ROR gamma transcriptional activity | Drosophila S2 Gal4-VP16 UAS-luciferase, luminescence, 20 h | Potency, µM (doses to about 53.6 µM), for inactives: at the top dose activity, negative = inhibition, usual class: inhibitors | actives 3.5% (n = 310,000);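 also: Gal4-VP16 expression switched on by copper sulfate through the metallothionein promoter; potency is read from the fitted curve at half-maximal effect; nearly all actives have a fitted effect of over 50% in size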
# RORgamma inh – qHTS for inhibitors of ROR gamma transcriptional activity; Drosophila S2 Gal4-RORgamma UAS-luciferase reporter, 20 h; Potency, µM (series often up to 53.6 µM), for inactives: top-dose activity change, negative = inhibition, usual class: inhibitors; actives 5.4% (n = 310,000); AID 2551, 2010; also: potency is read from the fitted curve at half-maximal effect; nearly all actives have a fitted effect of over 60% in size
# Target sequence (P51450 whole entry, looked up, the tested form may be a part): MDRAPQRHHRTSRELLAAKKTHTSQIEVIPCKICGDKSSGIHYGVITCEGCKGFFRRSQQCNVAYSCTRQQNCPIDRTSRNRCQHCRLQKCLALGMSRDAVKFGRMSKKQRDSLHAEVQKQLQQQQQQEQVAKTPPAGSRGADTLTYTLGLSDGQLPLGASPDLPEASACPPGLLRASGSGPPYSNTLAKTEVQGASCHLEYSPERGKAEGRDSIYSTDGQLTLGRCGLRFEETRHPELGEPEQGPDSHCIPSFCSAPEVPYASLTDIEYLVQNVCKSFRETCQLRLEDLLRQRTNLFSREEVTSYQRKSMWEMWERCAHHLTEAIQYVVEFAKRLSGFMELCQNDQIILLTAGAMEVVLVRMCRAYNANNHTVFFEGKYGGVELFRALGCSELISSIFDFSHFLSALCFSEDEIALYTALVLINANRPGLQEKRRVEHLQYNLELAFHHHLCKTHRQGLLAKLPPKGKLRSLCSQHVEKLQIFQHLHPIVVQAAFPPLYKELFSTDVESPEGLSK
#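 Read-out: Photinus luciferase luminescence; inhibitors lower reporter signal. Insect Schneider cells with Gal4-ROR gamma fusion under metallothionein promoter, UAS reporter; 700 uM final copper sulfate induction, 20 hr, ambient temperature.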
# ELG1 DNA repair – qHTS screen for small molecules that inhibit ELG1-dependent DNA repair in human embryonic kidney (HEK293T) cells expressing luciferase-tagged ELG1; HEK293T ELG1-luciferase reporter, luminescence, 16 h; DNA damage induced by 5-fluorouridine; Potency, µM (highest dose often 46.1 µM), without a hit: at the top dose activity change, negative = inhibition, actives largely listed as inhibitors; actives 2.3% (n = 330,000); AID 504467, 2011; also: potency is read from the fitted curve at half-maximal effect; nearly all actives have a fitted effect of over 55% in size
#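 Reporter activity after DNA damage by 5-fluorouridine is monitored. Compound-treated cells incubate 16 hr at 37 °C, then ONE-Glo is added for 30 min before luminescence reading.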
# IL1B secr inh – qHTS for Inhibitors of Inflammasome Signaling: IL-1-beta AlphaLISA Primary Screen. activity change, % at 57.5 µM. THP-1 LPS/ATP IL-1B secretion, AlphaLISA, 16 h; hits give low values. actives 4.7% (n = 360,000); in the data active = activity change below about -50%; inconclusive = mostly about -30% to -49%
#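 THP-1 cells pretreated 1 hr with compounds (up to 57.5 uM final), then stimulated with LPS (250 ng/mL final) plus ATP (1.25 mM final); secreted IL-1B measured by AlphaLISA after 16 hr, decreased signal indicating inhibition.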
# Starred values were filed as active, the others as inactive; ? = inconclusive; · = not tested or not shown; [ ] = remark or other dose. Most compounds without a hit are left out; they make up all but 21% or so of the library. Unless noted, calls follow the shape of the dose curve; as a rule, active = well fitted curve in the direction sought with a large enough effect; inconclusive = small, poorly fitted or top-dose-only effect, or another doubt; inactive = no such curve, though single readings can be large; an effect the other way counts as inactive or inconclusive. % is scaled to controls: 0 for no effect and ±100 for the full control effect.
SMILES,TDP1 cell noCPT,DT40 TDP1 CPT,VP16 counter,RORgamma inh,ELG1 DNA repair,IL1B secr inh
Cn1cccc1C(=O)N1CCC2(CCCN(c3ccc(-c4ccccc4)cc3)C2)CC1,?,?,-7%,8%,·,·
CCOc1ccc(CNC(=S)N/N=C/c2cccnc2)cc1,-2%,?,?,7.9µM*,?,0
CCOC(=O)N1CCN(C(=O)c2cccc(N3C(=O)NC4CC3(C)Oc3ccc(Cl)cc34)c2)CC1 (stereo not given),3.3µM*,?,-2%,39%,?,8
O=C(NN=C1CCCC1)c1cc(Cl)cc(Cl)c1O,12%,-9%,-8%,-25%,-15%,8
O=C(Nc1ccc(F)cc1F)C(Cc1ccccc1)N1Cc2ccccc2C1=O (stereo not given),-21%,?,·,·,·,·
COc1cccc(N2CCN(C(=O)CN3C(=O)NC(C)(c4ccc5ccccc5c4)C3=O)CC2)c1 (stereo not given),16µM*,13µM*,·,·,?,-14
Cc1ccc(-c2[nH]c3ccccc3c2SCCN)cc1,15µM*,?,-7%,-14%,7%,-65*
Cc1ccc2oc(C(=O)Nc3c(C(=O)Nc4cccc(Cl)c4)oc4ccccc34)cc(=O)c2c1,-10%,-8%,·,·,·,·
CCN(CC)CCNC(=O)CCc1nnc2ccc(N3CCC(C)CC3)nn12,4%,2%,-4%,-8%,-3%,-4
COc1ccc(S(=O)(=O)N2CCCCCC2)cc1C(=O)N(C)Cc1c(F)cccc1Cl,-23%,?,·,·,?,-14
CO/N=C(\C(=O)N[C@@H]1C(=O)N2C(C(=O)[O-])=C(C[n+]3cccc4c3CCC4)CS[C@H]12)c1csc(N)n1,-30%,?,2%,5%,·,·
COc1ccc(C(c2nnnn2C2CCCC2)N2CCC(C)CC2)c(OC)c1 (stereo not given),21µM*,18µM*,·,-11%[0.365 µM],-16%,-11
COc1ccc(Nc2c(-c3ccc(C)cc3)nc3cnccn23)cc1,?,?,12%,4%,-4%,19
Cc1cccc(OC(=O)c2cc(-c3ccc(Cl)cc3)on2)c1C,-14%,-11%,·,·,·,·
COC(=O)CSc1nn(-c2ccc(F)cc2)c(=S)s1,8%,-4%,2%,7%,15%,-13
CC(=O)N(C)c1ccc(N=Nc2c(C)[nH]n(C(N)=S)c2=O)cc1,22%,-9%,3.2µM*,0.35µM*,?,-26
COc1ccc(-c2cn3nc(N4CCCC(C(=O)NCc5ccccc5C)C4)sc3n2)cc1 (stereo not given),10µM*,13µM*,·,·,·,·
COc1ccc(Cl)cc1NC(=O)c1nc(S(C)(=O)=O)ncc1N(Cc1ccc(C)cc1)Cc1ccco1,9.2µM*,8.2µM*,·,·,·,·
O=[N+]([O-])c1cc(Br)c(O)c(/C=N/Nc2nnnn2-c2cccc3ccccc23)c1,-4%,-16%,6.3µM*,3.2µM*,-11%,21
Cc1cccc(C)c1NC(=O)Cn1cc(C=O)c2ccccc21,8.2µM*,21µM*,?,?,?,35
COC(=O)Cn1c(=NC(=O)C2COc3ccccc3O2)sc2cc(S(N)(=O)=O)ccc21 (stereo not given),18µM*,?,-7%,-4%,-14%,-52*
COc1cc(/C=C/C(=O)OCC(=O)NCc2ccc(F)cc2)ccc1O,2.3µM*,2.6µM*,·,·,-9%,67
O=C(/C=C/c1ccc([N+](=O)[O-])cc1)Nc1ncc([N+](=O)[O-])s1,8.2µM*,5.8µM*,7.1µM*,?,?,-78*
CCOC(=O)c1cnc(SC)nc1NCCOC,0%,13%,10%,-19%,6%,75

# Source: PubChem BioAssay
